Cycloheximide cs – affects cycloheximide protein synthesis inhibition readout, counter-screen; cell reporter, cycloheximide protein synthesis inhibition counterscreen; 300,000 compounds, 12% hits; max response, %; in the data active means max response mostly above about 13%, no sharp cut-off; inactive means mostly below about 14%; further: read at 38.3 µM for the half of the compounds with a filed dose; 0% is about no effect
Shiga toxin inh – blocks Shiga toxin action in Vero cells; Vero cells, Shiga toxin protein synthesis inhibition reporter; inhibition, % at 38.7 µM; 290,000 compounds, 9.2% hits; AID 2315; in the data active means inhibition mostly above about 28%, no sharp cut-off; inactive means mostly below about 43%; further: 0% is about no effect
Pf growth 96h – P. falciparum growth inhibition at 96 hours. 320,000 compounds, 6.9% hits. P. falciparum luciferase reporter growth, 96 h. Potency, µM (top dose mostly 28.7 µM), without a hit: at the highest dose activity change, negative = inhibition, most hits filed as inhibitors; further: potency means the concentration at half of the fitted maximal effect; on the % scale 0 is the no-effect control and ±100 the full control effect
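Two-generation exposure (96 h) targets delayed-death phenotype. Reporter parasites carrying integrated firefly luciferase, in red cells at 2% hematocrit and 0.05% parasitemia final, kept at 37 C, 5% CO2; luminescence loss indicates inhibition.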
NS1 inh – inhibitors of influenza NS1 protein function. Potency, µM (top dose mostly 46.1 µM), without a hit: top-dose activity, positive = more growth. AID 2326. 270,000 compounds, 0.4% hits; calls by dose curve; further: potency means the concentration at half of the fitted maximal effect; actives are rising curves; nearly all actives have a fitted effect of over 50% in size
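S. cerevisiae expressing influenza A NS1, grown in glucose, washed, then diluted 1:100 into pH 6.0 -URA galactose medium with 23 nl compound. Growth recovery read as OD600; NS1-free strain serves as control.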
Pf growth 48h – P. falciparum growth inhibition at 48 hours (one generation); P. falciparum luciferase growth in erythrocytes, 48 h; 310,000 compounds, 5.9% hits; Potency, µM (top dose mostly 28.7 µM), for the others: top-dose activity change, negative = inhibition, actives largely listed as inhibitors; further: potency means the concentration at half of the fitted maximal effect; on the % scale 0 is the no-effect control and ±100 the full control effect
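Growth was read as firefly luciferase luminescence after a 48 h, 37 C, 5% CO2 exposure of compounds to reporter-bearing P. falciparum cultures (0.1% parasitemia, 2% hematocrit final) in Albumax-supplemented RPMI 1640.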
Sm TGR block – S. mansoni TGR enzyme inhibition. 360,000 compounds, 3% hits. purified TGR, DTNB reduction, TNB absorbance 405 nm. Potency, µM (titrated, usually from 114 µM), for the others: top-dose activity change, negative = inhibition, hits mostly inhibitors. AID 485364; further: potency means the concentration at half of the fitted maximal effect; on the % scale 0 is the no-effect control and ±100 the full control effect; nearly all actives have a fitted effect of over 60% in size
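TGR 20 nM + NADPH 100 uM (dispensed conc.), cpd preinc 15 min RT; start with NADPH (500 uM addition) then DTNB (15 mM addition). Kinetic TNB absorbance, 405 nm filter. Four-parameter Hill fit across titration.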
* hit, by the source's call; ? = inconclusive; · = not tested or not shown; [ ] = dose if it differs, or a comment. Shown are actives, neighbours in structure and some others; about 21% of the full set was active somewhere. Unless noted, the call rests on the fitted dose curve; in most records, active means well fitted curve in the direction sought with a large enough effect; inconclusive means small, poorly fitted or top-dose-only effect, or another doubt; inactive means no such curve, though single readings can be large; an effect the other way counts as inactive or inconclusive.

SMILES	Cycloheximide cs	Shiga toxin inh	Pf growth 96h	NS1 inh	Pf growth 48h	Sm TGR block
COc1ccc(OC)c(CCNC(=O)c2ccc3c(c2)N(Cc2ccccc2)CCS3)c1	6	11	13µM*	31%	?	17%
CNC(=O)NC(=O)CSc1ccc(S(=O)(=O)N2CCOCC2)cn1	·	·	-25%	·	-21%	2%
O=C(Nc1ccc(Cl)c(Cl)c1)Nc1ccccc1C(=O)O	30*	41	42%	1%	117%	·
CCOc1ccc(/C(O)=C2/C(=O)C(=O)N(CCCN3CCOCC3)C2c2ccc(F)cc2)cc1C (stereo unspecified)	-1	3	4%	-4%	4%	-30%
CCOc1ccc(C(CC(=O)O)NC(=O)COc2ccc3ccccc3c2)cc1OC (stereo unspecified)	-7	-7	69%	-2%	-6%	-7%
CCOC(=O)C1CCN(C(c2ccccc2OC)c2c(O)cc(C)n(CCOC)c2=O)CC1 (stereo unspecified)	·	·	·	·	·	7.1µM*
Cc1ccc(Cn2nc(C)c(C(=O)NCC(c3ccc(F)cc3)N3CCOCC3)c2Cl)cc1 (stereo unspecified)	·	·	?	·	10µM*	2%
Nc1ccccc1C(=O)N/N=C1\C2CN3CCN(C2)CC1(c1ccccc1)C3	50*	81*	7%	4%	48%	5%
O=C(CC1C(=O)NCCN1Cc1ccoc1)NCCc1ccc(Cl)cc1 (stereo unspecified)	3	9	?	-3%	19%	?
CCN1CCN(C(c2cc3cc4c(cc3[nH]c2=O)OCO4)c2nnnn2C(C)(C)CC)CC1 (stereo unspecified)	-1	20	·	1%	?	-1%
CN(Cc1ccc(F)cc1)C(=O)c1cc(S(=O)(=O)N2CCCCC2)ccc1N1CCOCC1	·	·	-5%	·	?	7%
CC1CC(C)(C)NC(=S)N1CC(=O)N1CCN(Cc2ccc3c(c2)OCO3)CC1 (stereo unspecified)	-1	-13	2%	·	0%	3%
O=C(CNC(=S)N(Cc1ccccc1F)C1CCCCC1)NCCCN1CCOCC1	-3	-5	?	·	8%	-3%
COc1cccc(/C=C2\SC(=O)N(CCC(=O)NCCCn3ccnc3)C2=O)c1	9	-15	-29%	4%	-11%	4%
CCCNS(=O)(=O)c1cccc(C(=O)OCc2cc(=O)oc3cc(OC)ccc23)c1	19*	61	?	10%	?	4%
COC(=O)c1sccc1NC(=O)COc1cccc(C)c1	22	26	1%	-38%	-1%	-3%
CC(=O)c1cccc(OCc2cc(C(=O)N(C)CCC3CCOCC3)no2)c1	42*	68*	4%	?	2%	2.2µM*
Cn1c(=O)c2nc3ccccc3nc2n(C)c1=O	0	-6	?	-7%	22%	-8%
COc1ccc(NC(=S)c2ccc3ccccc3n2)cc1	45*	60*	54%	-3%	68%	10%
CC(=O)Nc1ccc(S(=O)(=O)N(Cc2cc3ccc(C)cc3[nH]c2=O)CC2CCCO2)cc1 (stereo unspecified)	-9	-1	?	2%	1%	-4%
COc1ccccc1CC(=O)Nc1ccc2nc(Nc3cccc(C(F)(F)F)c3)cc(C)c2c1	·	·	·	·	·	3%
Cc1ccc(NC(=O)C(C)c2ccc(-c3ccccc3)c(F)c2)c(C)c1 (stereo unspecified)	8	-12	·	0%	0%	3%
CCOC(=O)c1cc2c(=O)n3ccccc3nc2n(CC2CCCO2)c1=NC(=O)c1cccc(C)c1 (stereo unspecified)	·	·	·	·	·	0%
CNC(=S)NC1CC2CCC(C1)N2Cc1ccccc1 (stereo unspecified)	1	-4	174%	-6%	8%	0%
Nc1nc(-c2ccccc2)cn1/N=C/c1ccccc1	38*	34	10%	-8%	14%	?
SMILES	Cycloheximide cs	Shiga toxin inh	Pf growth 96h	NS1 inh	Pf growth 48h	Sm TGR block
COC(=O)C1=NNC2(C)C(=O)N(c3ccc(C)cc3)C(=O)C12 (stereo unspecified)	3	14	32%	1%	91%	-8%
COc1ccnc(CSC(N)=Nc2ccccc2C(F)(F)F)c1	15	22*	19%	-11%	13%	-1%
CC(C)[C@H](NC(=O)c1ccccc1F)C(=O)Nc1nc2c(s1)CCCC2	42*	18	52%	-7%	27%	0%
Cc1ccc(/C(N)=N/OC(=O)c2ccc(Cl)cc2Cl)cc1	82*	92*	-10%	-59%	120%	-2%
COc1ccc(-c2cc(=S)ss2)cc1	·	·	?	·	28%	·
CC(=O)c1ccc(S(=O)(=O)Nc2cc3c(cc2C(C)=O)OCO3)cc1	2	-5	108%	·	-17%	-9%
c1ccc(C2=NNC(=NC3CC3)SC2)cc1	15*	32	87%	-5%	171%	-5%
CCOC(=O)c1ccc(COc2ccc(C(C)C)cc2)o1	73*	102*	5%	-6%	215%	-29%
Cc1ccc(S(=O)(=O)CCC(=O)Nc2nc(-c3ccccn3)cs2)cc1	·	·	10µM*	·	13µM*	-17%
CCn1c(=O)cc(SCC(=O)N2CCOCC2)c2ccccc21	0	10	?	4%	20%	-8%
CC(=O)[C@]1(O)CC[C@@H]2[C@H]3C[C@@H](C)C4=CC(=O)CC[C@@]4(C)C3[C@@H](O)C[C@]21C (stereo partly specified)	·	·	·	-3%	·	·
CCOc1ccc(CNC(=O)C2Cc3ccccc3N2C(=O)CC)cc1 (stereo unspecified)	·	·	·	·	·	4%
CCOC(=O)c1c(N)sc(C(=O)Nc2ccccc2)c1C	26*	73*	7%	-34%	79%	39%
CC(C)c1ccc2oc(=O)cc(CN3CCOCC3)c2c1	5	-2	2%	-13%	9%	1%
O=C(NCc1ccc2c(c1)OCO2)c1cc(-c2ccncc2)nc2ccccc12	-2	9	?	-4%	?	1%
CN1CC(=O)N(CC(=O)Nc2ccc(N(C)C)cc2)c2ccccc2C1=O	8	26	9%	2%	31%	50µM*
COc1ccc(-n2c(SCC(=O)NCc3ccco3)nc3sc4c(c3c2=O)CCN(C)C4)cc1	20	22	?	22%	?	-18%
COc1ccccc1CN1CCCC(CNC(=O)c2cccc3ccccc23)C1 (stereo unspecified)	-3	·	?	7%	?	5%
Cc1ccsc1/C=N/Nc1ncc(Cl)cc1Cl	32*	119*	-101%	-78%	·	2%
Fc1cccc(NC(=S)NNc2ccccc2)c1	34*	45*	68%	-48%	?	-26%
Cc1c(C(=O)OCCOc2ccc(Br)cc2)sc(=S)n1C	-1	-4	-6%	·	1%[5.75 µM]	7%
